In PubChem BioAssay (NCI):
About 83,000 compounds went through this panel and 20% of them were active in at least one assay; those are over-represented in the sample as a whole.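 The endpoint reported here, percent growth, reads 100 for growth as untreated, 0 for no net growth and -100 for all cells dead.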 Active and inactive are the calls of the source. The calls were made as follows: active = growth percent below 10; inactive = the rest.

Legend:
Assay in all cases: NCI-60 one-dose screen, 48 h (100 = growth as untreated, 0 = no growth, -100 = all killed)
Settings in all cases: 10 µM unless noted
DU-145 prostate = tested on: DU-145 prostate
K-562 leukemia = tested on: K-562 leukemia
MALME-3M melanoma = tested on: MALME-3M melanoma
MDA-MB-231 breast = tested on: MDA-MB-231 breast
RXF 393 renal = tested on: RXF 393 renal
SF-268 CNS = tested on: SF-268 CNS
SF-295 CNS = tested on: SF-295 CNS
SF-539 CNS = tested on: SF-539 CNS
UACC-257 melanoma = tested on: UACC-257 melanoma
M14 melanoma = tested on: M14 melanoma
HCT-15 colon = tested on: HCT-15 colon
HT29 colon = tested on: HT29 colon
SNB-75 CNS = tested on: SNB-75 CNS
SNB-19 CNS = tested on: SNB-19 CNS
U251 CNS = tested on: U251 CNS
PC-3 prostate = tested on: PC-3 prostate
SK-MEL-5 melanoma = tested on: SK-MEL-5 melanoma
UACC-62 melanoma = tested on: UACC-62 melanoma
LOX IMVI melanoma = tested on: LOX IMVI melanoma
SK-MEL-28 melanoma = tested on: SK-MEL-28 melanoma

Measured: growth

COc1ccc(C(=O)/C=C/c2ccc(Cl)cc2)cc1S(=O)(=O)Nc1c(N)nc(SC)[nH]c1=O
inactive: DU-145 prostate 88.3% | MALME-3M melanoma 90.1% | MDA-MB-231 breast 68.2% | RXF 393 renal 92% | SF-268 CNS 45.3% | SF-295 CNS 90.1% | UACC-257 melanoma 90.9% | M14 melanoma 74.7% | HCT-15 colon 65.7% | HT29 colon 31.3% | SNB-75 CNS 33.4% | PC-3 prostate 39.1% | SK-MEL-5 melanoma 74.1% | UACC-62 melanoma 62.3% | SK-MEL-28 melanoma 97.4%
active: K-562 leukemia 3.84% | SF-539 CNS -5.49% | SNB-19 CNS 8.18% | U251 CNS -4.2% | LOX IMVI melanoma 2.64%

CC(C)=CCNc1ncnc2c1ncn2C1OC(CO)C(O)C1O (stereo not given)
inactive: MALME-3M melanoma 32.4% [1 mM] | UACC-257 melanoma 92.7% [1 mM] | M14 melanoma 26.9% [1 mM] | SNB-19 CNS 13.5% [1 mM] | U251 CNS 35.2% [1 mM] | SK-MEL-5 melanoma 49.4% [1 mM] | UACC-62 melanoma 27.5% [1 mM] | SK-MEL-28 melanoma 79.5% [1 mM]
active: DU-145 prostate -89.4% [1 mM] | K-562 leukemia 7.4% [1 mM] | MDA-MB-231 breast -54.7% [1 mM] | RXF 393 renal -71.2% [1 mM] | SF-268 CNS 4.72% [1 mM] | SF-295 CNS -24.2% [1 mM] | SF-539 CNS -41.8% [1 mM] | HCT-15 colon -49.7% [1 mM] | HT29 colon -5.71% [1 mM] | SNB-75 CNS -32.6% [1 mM] | PC-3 prostate -25.8% [1 mM] | LOX IMVI melanoma -96.7% [1 mM]

CCOc1ccc(-n2nc(C(=O)NCc3ccccc3OC)nc2-c2cc(OC)c(OC)c(OC)c2)cc1
active: SK-MEL-5 melanoma -1.22%
inactive: DU-145 prostate 65.2% | K-562 leukemia 22.1% | MALME-3M melanoma 87.5% | MDA-MB-231 breast 17.8% | RXF 393 renal 43.5% | SF-268 CNS 54.1% | SF-295 CNS 34.8% | SF-539 CNS 49.2% | UACC-257 melanoma 62.7% | M14 melanoma 42.2% | HCT-15 colon 29% | HT29 colon 40.6% | SNB-75 CNS 30% | SNB-19 CNS 45.2% | U251 CNS 42.5% | PC-3 prostate 24.6% | UACC-62 melanoma 37% | LOX IMVI melanoma 36.3% | SK-MEL-28 melanoma 36.6%

Cc1nn(-c2ccccc2)c(N)c1N=C1NC(=O)/C(=C/c2ccc(Br)cc2)S1
inactive: DU-145 prostate 96.4% | K-562 leukemia 58.8% | MALME-3M melanoma 93.8% | MDA-MB-231 breast 86% | RXF 393 renal 151% | SF-268 CNS 81.6% | SF-295 CNS 87.2% | SF-539 CNS 83.4% | UACC-257 melanoma 111% | M14 melanoma 89.9% | HCT-15 colon 81.5% | HT29 colon 106% | SNB-75 CNS 85.2% | SNB-19 CNS 73.5% | U251 CNS 77.1% | PC-3 prostate 74% | SK-MEL-5 melanoma 99% | UACC-62 melanoma 77.6% | LOX IMVI melanoma 90.4% | SK-MEL-28 melanoma 94.5%

COC(=O)c1c2c(n3ccccc13)C(=O)c1ccccc1C2=O
inactive: DU-145 prostate 69.4% | K-562 leukemia 54.9% | MALME-3M melanoma 55.8% | MDA-MB-231 breast 64.4% | RXF 393 renal 72.1% | SF-268 CNS 74% | SF-295 CNS 64.5% | SF-539 CNS 89.5% | UACC-257 melanoma 70.4% | M14 melanoma 63.6% | HCT-15 colon 51.4% | HT29 colon 55.3% | SNB-75 CNS 113% | SNB-19 CNS 62.5% | U251 CNS 61.6% | PC-3 prostate 47.2% | SK-MEL-5 melanoma 18.1% | UACC-62 melanoma 65.7% | LOX IMVI melanoma 49.3% | SK-MEL-28 melanoma 106%

CN1CCN(Cc2ccc(NC(=O)c3cncc(C#Cc4cnc5ccc(Cl)nn45)c3)cc2C(F)(F)F)CC1
active: DU-145 prostate 4.06% | K-562 leukemia 1.96% | MALME-3M melanoma -63.1% | MDA-MB-231 breast -1.94% | RXF 393 renal -52.8% | SF-268 CNS -41.6% | SF-295 CNS 9.72% | SF-539 CNS -62% | UACC-257 melanoma 3.9% | M14 melanoma -56.7% | HCT-15 colon 0.05% | HT29 colon 2.68% | SNB-75 CNS -52.4% | SNB-19 CNS 6.75% | U251 CNS 4.22% | PC-3 prostate -18.6% | SK-MEL-5 melanoma -58.7% | UACC-62 melanoma -14.5% | LOX IMVI melanoma -44.3% | SK-MEL-28 melanoma -8.84%

O=C1Nc2ccccc2C1(c1c[nH]c2ccccc12)c1c[nH]c2ccccc12
inactive: DU-145 prostate 29.6% | K-562 leukemia 42.9% | MALME-3M melanoma 81.8% | MDA-MB-231 breast 49% | SF-268 CNS 53.2% | SF-295 CNS 86.3% | SF-539 CNS 47.1% | UACC-257 melanoma 94.6% | M14 melanoma 66% | HCT-15 colon 32.2% | HT29 colon 53.3% | SNB-19 CNS 81.5% | U251 CNS 73.7% | SK-MEL-5 melanoma 89.4% | UACC-62 melanoma 70.3% | SK-MEL-28 melanoma 108%
active: RXF 393 renal -53% | SNB-75 CNS -12.9% | PC-3 prostate -9.62% | LOX IMVI melanoma 8.4%

C/C(=N\O)[C@@H]1CC[C@]2(CO)CC[C@]3(C)[C@H](CC[C@@H]4[C@@]5(C)CCCNC(C)(C)[C@@H]5CC[C@]43C)[C@@H]12
active: K-562 leukemia 2.56%
inactive: DU-145 prostate 95% | MALME-3M melanoma 95.4% | MDA-MB-231 breast 90.9% | RXF 393 renal 80.8% | SF-268 CNS 84.7% | SF-295 CNS 92.5% | SF-539 CNS 93.3% | UACC-257 melanoma 97.6% | M14 melanoma 87% | HCT-15 colon 83.6% | HT29 colon 24.5% | SNB-75 CNS 68.9% | SNB-19 CNS 89.4% | U251 CNS 61.4% | PC-3 prostate 60.6% | SK-MEL-5 melanoma 84.1% | UACC-62 melanoma 90.5% | LOX IMVI melanoma 77.6% | SK-MEL-28 melanoma 93.2%
